Hits are enriched below; roughly 19% of the tested compounds scored in any of these assays.
HT1080NT lethal: kills 2HG-producing HT-1080-NT fibrosarcoma cells; Potency, µM (series often up to 46.1 µM), most hits filed as cytotoxic; HT-1080-NT fibrosarcoma viability, CellTiter-Glo ATP luminescence, 48 h; 360,000 tested, 1.6% active; AID 686970;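 also: NT is the 2HG producing partner of a matched IDH1 knockdown line; nearly all actives have a fitted effect of over 55% in size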
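Fibrosarcoma NT cells, 750 per well in 5% FBS RPMI, were exposed to compound for 48 hours. Viability: CellTiter-Glo luminescence.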
TDP1 cell CPT: DT40-hTDP1 cell growth loss with CPT | Potency, µM (doses to about 46.2 µM), usual class: inhibitors | AID 686979 | 420,000 tested, 12% active | chicken DT40 Tdp1-/-;hTDP1 cells + 20 nM CPT, ATP luminescence, 48 h; also: nearly all actives have a fitted effect of over 55% in size
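Cell growth measured by CellTiter-Glo luminescence after a minimum 48 h, 37 C compound exposure with 20 nM CPT in Tdp1-knockout DT40 cells stably expressing hTDP1, seeded 400/well; qHTS titration format.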
IL-1B inflam inh: inhibitors of inflammasome signaling (IL-1 beta secretion); THP-1 LPS/ATP IL-1B secretion, AlphaLISA, 16 h; active compounds read low; activity change, % at 57.5 µM; 360,000 tested, 4.7% active; AID 743279; in the data active = activity change below about -50%; inconclusive = mostly about -30% to -49%
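Secreted IL-1B measured by AlphaLISA bead assay after 16 h compound exposure of THP-1 cells; compounds (final up to 57.5 uM) added 1 h before LPS (250 ng/mL) and ATP (1.25 mM) stimulation; lower signal means less secretion.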
DT40 TDP1 no CPT: qHTS for Inhibitors of human tyrosyl-DNA phosphodiesterase 1 (TDP1): qHTS in cells in absence of CPT; DT40 Tdp1-/- hTDP1 cells, no CPT, ATP luminescence, 48 h; Potency, µM (highest dose often 46.2 µM), actives largely listed as inhibitors; 420,000 tested, 15% active; AID 686978, 2013; also: nearly all actives have a fitted effect of over 55% in size
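No-CPT arm: Tdp1-/-;hTDP1 DT40 cells (400/well) plus compounds, incubated ≥48 hr at 37 °C. Readout CellTiter-Glo luminescence.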
HT1080 IDH1KD tx: kills HT-1080 cells with IDH1 knockdown; HT-1080 IDH1 knockdown viability, ATP luminescence, 48 h; Potency, µM (series often up to 46.1 µM), actives largely listed as cytotoxic; 360,000 tested, 2% active; AID 686971
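Knockdown cells (IDH1KD HT-1080) received compounds 2 h after plating at 750 cells/well and were kept 48 h at 37 °C in 5% FBS RPMI. A CellTiter-Glo luminescence read gave % activity for curve fitting.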
A number is an active result; ! = not active in a repeat; [ ] = remark or other dose. Unless noted, calls follow the shape of the dose curve; as a rule, active = well fitted curve in the direction sought with a large enough effect; inconclusive = small, poorly fitted or top-dose-only effect, or another doubt; inactive = no such curve, though single readings can be large; an effect the other way counts as inactive or inconclusive.

For CC1CCc2cc(F)ccc2N1C(=O)C12CCC(C)(C(=O)O1)C2(C)C (configuration not stated) the results were HT1080NT lethal inactive, TDP1 cell CPT inactive, IL-1B inflam inh inactive, DT40 TDP1 no CPT inconclusive and HT1080 IDH1KD tx inactive.
N#C/C(=C\c1cccn1S(=O)(=O)c1ccccc1)S(=O)(=O)c1ccc(F)cc1 was read as HT1080NT lethal inactive, TDP1 cell CPT inactive, IL-1B inflam inh inactive, DT40 TDP1 no CPT inactive and HT1080 IDH1KD tx inactive.
Screening COc1ccc(CCNC(=O)CSc2cn(CCNC(=O)c3cccc(C(F)(F)F)c3)c3ccccc23)cc1OC returned TDP1 cell CPT 20.6µM and DT40 TDP1 no CPT 14.6µM.
For CC1(C)N=C(c2ccc(F)cc2)C(=O)N1CC(=O)Nc1ccccc1Cl the results were TDP1 cell CPT inconclusive and DT40 TDP1 no CPT 16µM.
`O=C(Nc1ccc(CN2CCOCC2)cc1)c1ccc(-c2ccc(Br)cc2)o1` gave HT1080NT lethal 14µM, TDP1 cell CPT 16µM, IL-1B inflam inh -79, DT40 TDP1 no CPT 18µM and HT1080 IDH1KD tx inconclusive.
`CC(C)S(=O)(=O)c1csc(C(=O)Nc2ccc(F)cc2)c1N` gave HT1080NT lethal inconclusive, TDP1 cell CPT 21µM, IL-1B inflam inh inactive, DT40 TDP1 no CPT inconclusive and HT1080 IDH1KD tx inconclusive.
`COc1cc(OC)c(OC)cc1CN1CCCC(n2cc(C(=O)N3CCCCC3)nn2)C1` (configuration not stated) gave TDP1 cell CPT inactive[9.04 µM] and DT40 TDP1 no CPT inactive.
CCC1CCCCN1S(=O)(=O)c1ccc(C(=O)Nc2nnc(-c3ccccc3Cl)o2)cc1 (configuration not stated) was read as HT1080NT lethal inconclusive, TDP1 cell CPT 5.2µM, IL-1B inflam inh inactive, DT40 TDP1 no CPT 6.5µM and HT1080 IDH1KD tx 8.2µM.
Screening COc1cc(OC)c(CN2CCc3c([nH]c4ccccc34)C2)cc1Br returned HT1080NT lethal 16.4µM, TDP1 cell CPT inconclusive, IL-1B inflam inh inactive, DT40 TDP1 no CPT inconclusive and HT1080 IDH1KD tx inconclusive.
Cc1nc(Cl)c(C(=O)NCCc2ccccc2)c(C)c1[N+](=O)[O-] was read as HT1080NT lethal inactive, TDP1 cell CPT inactive, IL-1B inflam inh inactive, DT40 TDP1 no CPT inactive and HT1080 IDH1KD tx inactive.
For Cc1cc(C(=O)N/N=C/c2ccc3c(c2)OCO3)c(C)n1-c1ccc(F)cc1 the results were HT1080NT lethal inactive, TDP1 cell CPT inconclusive, IL-1B inflam inh inactive, DT40 TDP1 no CPT 13µM and HT1080 IDH1KD tx inactive.
For CCOc1ccc(S(=O)(=O)Nc2cc(OC)c(OC)cc2C(=O)O)cc1 the results were HT1080NT lethal inactive, TDP1 cell CPT inactive, IL-1B inflam inh inactive, DT40 TDP1 no CPT inactive and HT1080 IDH1KD tx inactive.
For COc1ccc(-c2sc(Nc3ccc(F)c(F)c3F)nc2CCC(=O)NN)cc1 the results were HT1080NT lethal inconclusive, TDP1 cell CPT inconclusive, IL-1B inflam inh inconclusive, DT40 TDP1 no CPT inconclusive and HT1080 IDH1KD tx inactive.
For COCCN(C(=O)CCC(=O)Nc1ccccn1)C(C(=O)NC1CCCC1)c1ccc(OC)cc1 (configuration not stated) the results were HT1080NT lethal inactive, TDP1 cell CPT inactive, IL-1B inflam inh inactive, DT40 TDP1 no CPT inactive and HT1080 IDH1KD tx inactive.
Screening CCC(=O)N1CCc2cc(Br)cc(S(=O)(=O)N3CCCC(C(=O)NCc4ccc(C)cc4)C3)c21 (configuration not stated) returned TDP1 cell CPT 16µM and DT40 TDP1 no CPT 16µM.
Screening C/C=C/n1ccnc1CC(O)(c1ccccc1)c1ccc(C)cc1 (configuration not stated) returned HT1080NT lethal inactive, TDP1 cell CPT inconclusive, IL-1B inflam inh inactive, DT40 TDP1 no CPT inconclusive and HT1080 IDH1KD tx inactive.
`Cc1nc(CCNC(=O)CC2C(=O)NCCN2Cc2ccc(F)cc2)sc1C` (configuration not stated) gave HT1080NT lethal inactive, TDP1 cell CPT inactive, IL-1B inflam inh inactive, DT40 TDP1 no CPT inactive and HT1080 IDH1KD tx inactive.
For Cc1nc(SCC(=O)NCc2ccco2)c2c3c(sc2n1)CCCC3 the results were HT1080NT lethal inactive, TDP1 cell CPT inconclusive, IL-1B inflam inh inactive, DT40 TDP1 no CPT inconclusive and HT1080 IDH1KD tx inconclusive.
Screening COc1cc(C(=S)N2CCN(C(c3ccccc3)c3ccccc3)CC2)cc(OC)c1O returned HT1080NT lethal inactive, TDP1 cell CPT 15µM, IL-1B inflam inh -50, DT40 TDP1 no CPT 8.2µM and HT1080 IDH1KD tx inactive.
For CC1(Cc2ccccc2C#N)C(=O)Nc2ccc(OC(F)(F)F)cc21 (configuration not stated) the results were HT1080NT lethal inactive, TDP1 cell CPT inactive, IL-1B inflam inh inactive, DT40 TDP1 no CPT inactive and HT1080 IDH1KD tx inactive.
CC1(C)CC2CC(C)(CN2S(=O)(=O)c2ccccc2[N+](=O)[O-])C1 (configuration not stated) was read as HT1080NT lethal inactive, TDP1 cell CPT 20.6µM, IL-1B inflam inh inactive, DT40 TDP1 no CPT 20.6µM and HT1080 IDH1KD tx inactive.
`O=C(c1ccc2c(c1)OCO2)c1cn(Cc2ccc(Cl)cc2)c2ccc(F)cc2c1=O` gave TDP1 cell CPT inconclusive and DT40 TDP1 no CPT 20.6µM.
`CC1CCCN(S(=O)(=O)c2ccc3c(c2)c(=O)nc2ccc(Cl)cn23)C1` (configuration not stated) gave HT1080NT lethal inactive, TDP1 cell CPT inactive, IL-1B inflam inh inactive, DT40 TDP1 no CPT inactive and HT1080 IDH1KD tx inactive.
O=C(NC(c1ccc(Cl)cc1)c1cnccn1)C1CCN(Cc2ccccc2)CC1 (configuration not stated) was read as HT1080NT lethal inactive, TDP1 cell CPT inconclusive, IL-1B inflam inh inactive, DT40 TDP1 no CPT inconclusive and HT1080 IDH1KD tx inactive.
Screening CCC(C)(C(=O)NC1CCCC1)N(C(=O)CC1NC(=O)NC1=O)c1c(C)n(C)n(-c2ccccc2)c1=O (configuration not stated) returned HT1080NT lethal inactive, TDP1 cell CPT inactive, IL-1B inflam inh inactive, DT40 TDP1 no CPT inactive and HT1080 IDH1KD tx inactive.
CC(C)c1nc(CN(C)C(=O)N[C@H](C(=O)N[C@@H](Cc2ccccc2)C[C@H](O)[C@H](Cc2ccccc2)NC(=O)OCc2cncs2)C(C)C)cs1 was read as TDP1 cell CPT 17µM! and DT40 TDP1 no CPT 21µM!.
`CCOc1ccc(-c2cc(C(=O)NCCCN3CCN(CC)CC3)c3ccccc3n2)cc1` gave HT1080NT lethal inconclusive, TDP1 cell CPT inconclusive, IL-1B inflam inh -71.2, DT40 TDP1 no CPT inconclusive and HT1080 IDH1KD tx inconclusive.
